Measured values from PubChem BioAssay (NCI).
The panel holds about 83,000 compounds, 20% with a hit somewhere; the sample as a whole holds those more often.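 The test compound was applied at a single concentration to cells in 96-well plates for 48 hours, and percent growth was recorded.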 The source made the active and inactive calls. The calls were made as follows: active = growth percent below 10; inactive = the rest.

Key:
Experiment in all cases: NCI-60 one-dose screen, 48 h (100 = growth as untreated, 0 = no growth, -100 = all killed)
Details in all cases: 10 µM unless noted
DU-145 prostate = system: DU-145 prostate
K-562 leukemia = system: K-562 leukemia
MALME-3M melanoma = system: MALME-3M melanoma
MDA-MB-231 breast = system: MDA-MB-231 breast
RXF 393 renal = system: RXF 393 renal
SF-268 CNS = system: SF-268 CNS
SF-295 CNS = system: SF-295 CNS
SF-539 CNS = system: SF-539 CNS
UACC-257 melanoma = system: UACC-257 melanoma

Measured: growth

COc1ccc(C/C(C)=C(/c2ccc(OCCN3CCCCCC3)cc2)c2ccc(OC(=O)NCc3ccccc3)cc2)cc1
inactive: DU-145 prostate 95.6% | K-562 leukemia 28% | MALME-3M melanoma 95.2% | MDA-MB-231 breast 83.9% | RXF 393 renal 84% | SF-268 CNS 88.4% | SF-295 CNS 98.2% | SF-539 CNS 96.7% | UACC-257 melanoma 94.7%

COc1ccc(/C=C/C(=O)c2cc3c(N)c(C(=O)Nc4ccc(OC)cc4)sc3nc2C)cc1
active: RXF 393 renal -14.4% | SF-539 CNS -25.5%
inactive: DU-145 prostate 17.5% | K-562 leukemia 17.9% | MALME-3M melanoma 49.1% | MDA-MB-231 breast 24.7% | SF-268 CNS 39.5% | SF-295 CNS 11.6% | UACC-257 melanoma 55.3%

O=C1NC(=O)c2c1c1c3ccccc3[nH]c1c1oc3ccc(F)cc3c21
inactive: DU-145 prostate 77.4% | K-562 leukemia 78.4% | MALME-3M melanoma 48.6% | MDA-MB-231 breast 77.9% | RXF 393 renal 69.1% | SF-268 CNS 79.5% | SF-295 CNS 71% | SF-539 CNS 64.3% | UACC-257 melanoma 95.1%

Fc1ccc(CNc2c3ccccc3nc3ccccc23)cc1
inactive: DU-145 prostate 34.9% | MALME-3M melanoma 25.7% | MDA-MB-231 breast 38.3% | SF-268 CNS 53.3% | SF-295 CNS 27.6% | SF-539 CNS 13.1% | UACC-257 melanoma 36%
active: K-562 leukemia 4.79% | RXF 393 renal 0.247%

COc1ccc(C(C)=O)cc1S(N)(=O)=O
inactive: DU-145 prostate 106% | K-562 leukemia 104% | MALME-3M melanoma 99.3% | MDA-MB-231 breast 103% | RXF 393 renal 102% | SF-268 CNS 101% | SF-295 CNS 94.6% | SF-539 CNS 104% | UACC-257 melanoma 91.9%

CCCCCn1sc(=O)n(Cc2ccc(CNC(=O)OCc3ccc4c(Cl)cc(Cl)c(O)c4n3)cc2)c1=O
inactive: DU-145 prostate 63.9% | K-562 leukemia 45.8% | MALME-3M melanoma 70.4% | MDA-MB-231 breast 75.6% | RXF 393 renal 32.5% | SF-268 CNS 66.6% | SF-295 CNS 35.1% | SF-539 CNS 77.1% | UACC-257 melanoma 87.9%

CN(C)c1ccc(/C=C2/C=C(c3ccccc3)OC2=O)cc1
inactive: DU-145 prostate 101% | K-562 leukemia 46.9% | MALME-3M melanoma 96.2% | MDA-MB-231 breast 109% | RXF 393 renal 89.5% | SF-268 CNS 101% | SF-295 CNS 79.4% | SF-539 CNS 102% | UACC-257 melanoma 89.2%

C[Se]C(=O)CC1=C2C=C(F)C=CC2/C(=C\c2ccc(S(C)=O)cc2)C1C (stereo unspecified)
active: DU-145 prostate -50.5% | MALME-3M melanoma -68.7% | MDA-MB-231 breast -46% | RXF 393 renal 6.68% | SF-268 CNS -28.2% | SF-539 CNS -30.3% | UACC-257 melanoma -21.5%
inactive: K-562 leukemia 28.6% | SF-295 CNS 11.3%

COc1cc(-c2nc3occn3c2-c2ccnc(NCCCNS(=O)(=O)c3ccccc3)n2)ccc1F
inactive: DU-145 prostate 52.5% | K-562 leukemia 26.5% | MALME-3M melanoma 18.4% | MDA-MB-231 breast 45.1% | RXF 393 renal 48.6% | SF-268 CNS 52.8% | SF-295 CNS 46% | SF-539 CNS 78.8% | UACC-257 melanoma 41.4%

O=C1/C(=C/c2ccc(C(F)(F)F)cc2)COc2ccc(O)c(O)c21
inactive: DU-145 prostate 16.1% | MALME-3M melanoma 23.6% | RXF 393 renal 24.5% | SF-295 CNS 85.8% | UACC-257 melanoma 25.3%
active: K-562 leukemia 3.76% | MDA-MB-231 breast -10% | SF-268 CNS -0.987% | SF-539 CNS -83.9%

CCN(CC)CCN(CCN(CC)CC)c1ccccc1
inactive: DU-145 prostate 109% | K-562 leukemia 93% | MALME-3M melanoma 110% | MDA-MB-231 breast 89.6% | RXF 393 renal 90.8% | SF-268 CNS 97.7% | SF-295 CNS 111% | SF-539 CNS 87.6% | UACC-257 melanoma 93.1%

O=c1nc(Nc2nc3ccccc3s2)[nH]c(=O)c2ccccc12
inactive: DU-145 prostate 106% | K-562 leukemia 95.9% | MALME-3M melanoma 99.7% | MDA-MB-231 breast 98.3% | RXF 393 renal 98.1% | SF-268 CNS 102% | SF-295 CNS 99.3% | SF-539 CNS 97.5% | UACC-257 melanoma 107%

CC1COCC(C)N1C1=C(Cl)C(=O)c2ccccc2C1=O (stereo unspecified)
active: K-562 leukemia 0.947%
inactive: DU-145 prostate 97.9% | MALME-3M melanoma 75.3% | MDA-MB-231 breast 67.4% | RXF 393 renal 61.3% | SF-268 CNS 90.8% | SF-295 CNS 102% | SF-539 CNS 104% | UACC-257 melanoma 37.1%

CC(C(=O)O)n1c(O)c(C=Nc2cccnc2)sc1=S (stereo unspecified)
inactive: DU-145 prostate 97% | K-562 leukemia 89% | MALME-3M melanoma 98.8% | MDA-MB-231 breast 86.3% | RXF 393 renal 88.7% | SF-268 CNS 87.7% | SF-295 CNS 101% | SF-539 CNS 98.1% | UACC-257 melanoma 103%

O=C(CSc1nc2ccc([N+](=O)[O-])cc2[nH]1)Nc1ccc(Br)cc1
inactive: DU-145 prostate 62.2% | K-562 leukemia 26.9% | MALME-3M melanoma 40.9% | MDA-MB-231 breast 67.7% | RXF 393 renal 85.5% | SF-268 CNS 65.5% | SF-295 CNS 56.5% | SF-539 CNS 70.5% | UACC-257 melanoma 37.7%

Cn1ccnc1C(=O)/C=C/c1ccc(C(=O)Nc2ccc(F)cc2)cc1
active: K-562 leukemia 4.37% | RXF 393 renal 5.96% | SF-295 CNS 6.55% | SF-539 CNS -40.1%
inactive: DU-145 prostate 19.9% | MALME-3M melanoma 66.4% | MDA-MB-231 breast 18.7% | SF-268 CNS 14.4% | UACC-257 melanoma 62.2%

COc1ccc(NC(=O)c2ccc(C(=O)Nc3ccc(OC)cc3OC)cc2)c(OC)c1
inactive: DU-145 prostate 94.6% | K-562 leukemia 110% | MALME-3M melanoma 84.5% | MDA-MB-231 breast 53.1% | RXF 393 renal 40.5% | SF-268 CNS 29.7% | SF-295 CNS 57.3% | SF-539 CNS 35.8% | UACC-257 melanoma 90.6%

C=CC1(C)C(O[Si](C)(C)C(C)(C)C)CC2C3OC(=O)NC31c1cccc3c1[C@H](C(=O)N3C)C2(C)C (stereo partly specified)
inactive: DU-145 prostate 76.2% | K-562 leukemia 34% | MALME-3M melanoma 64% | MDA-MB-231 breast 43.3% | RXF 393 renal 68.6% | SF-268 CNS 73.6% | SF-295 CNS 46.9% | SF-539 CNS 65.4% | UACC-257 melanoma 33.1%

O=C1N[C@@H]2[C@@H](O)[C@@H](O)[C@H](O)C[C@H]2c2cc3c(c(O)c21)OCCO3
active: DU-145 prostate -2.39% | K-562 leukemia 1.56% | MALME-3M melanoma -23.8% | MDA-MB-231 breast -24.1% | RXF 393 renal -24.2% | SF-268 CNS -0.713% | SF-295 CNS -14.9% | SF-539 CNS -24.1% | UACC-257 melanoma -22.2%

Cn1cc(-c2nonc2-c2c[nH]c3ccccc23)c2ccccc21
inactive: DU-145 prostate 17.4% | MALME-3M melanoma 42.9% | SF-268 CNS 25.8% | UACC-257 melanoma 33.2%
active: K-562 leukemia 5.23% | MDA-MB-231 breast 0.833% | RXF 393 renal -3.69% | SF-295 CNS 8.43% | SF-539 CNS -35.4%

CC[C@H](CC[C@@H](C)[C@H]1CC[C@H]2[C@@H]3CC[C@@H]4CC(=O)/C(=C\c5ccncc5)C[C@]4(C)[C@H]3CC[C@]12C)C(C)C
inactive: DU-145 prostate 109% | K-562 leukemia 97% | MALME-3M melanoma 100% | MDA-MB-231 breast 104% | RXF 393 renal 109% | SF-268 CNS 107% | SF-295 CNS 99.2% | SF-539 CNS 103% | UACC-257 melanoma 106%

COc1cc(Nc2c3ccc(Cl)cc3nc3ccc(OC)cc23)c2ncccc2c1
inactive: DU-145 prostate 39.4% | K-562 leukemia 53.2% | MALME-3M melanoma 32.1% | MDA-MB-231 breast 34% | RXF 393 renal 45.5% | SF-268 CNS 43.3% | SF-295 CNS 46.2% | SF-539 CNS 45% | UACC-257 melanoma 59.6%

COc1cccc2c(N=NC(=O)c3ccc(S(N)(=O)=O)cc3)c(O)[nH]c12
inactive: DU-145 prostate 115% | K-562 leukemia 98.5% | MALME-3M melanoma 103% | MDA-MB-231 breast 102% | RXF 393 renal 106% | SF-268 CNS 106% | SF-295 CNS 102% | SF-539 CNS 102% | UACC-257 melanoma 107%

C#CC#CC#CC#CC#CC#CC#CC#CC[C@H]1OC[C@@H](COC(=O)O[C@@H](C(=O)O[C@H]2C[C@@]3(O)[C@@H](OC(=O)c4ccccc4)[C@@H]4[C@]5(OC(C)=O)CO[C@@H]5C[C@H](O)[C@@]4(C)C(=O)[C@H](OC(C)=O)C(=C2C)C3(C)C)[C@@H](NC(=O)c2ccccc2)c2ccccc2)O1
inactive: DU-145 prostate 41.1% | K-562 leukemia 22.7% | MALME-3M melanoma 62.5% | MDA-MB-231 breast 66% | RXF 393 renal 50.7% | SF-268 CNS 65.9% | SF-295 CNS 43.5% | SF-539 CNS 54.1% | UACC-257 melanoma 64.6%

COc1cc2nc(Nc3cccc(F)c3)nc(Nc3cc(C)[nH]n3)c2cc1OC
active: DU-145 prostate -94.7% [20 µM] | K-562 leukemia -31.1% [20 µM] | MALME-3M melanoma -98.1% [20 µM] | MDA-MB-231 breast -98.6% [20 µM] | RXF 393 renal -88.7% [20 µM] | SF-268 CNS -69.9% [20 µM] | SF-295 CNS -92.1% [20 µM] | SF-539 CNS -100% [20 µM] | UACC-257 melanoma -62.4% [20 µM]

CCOC(=O)C(=Cc1cccc(C#N)c1)C(=O)OCC
inactive: DU-145 prostate 48% | K-562 leukemia 22.7% | MALME-3M melanoma 49.9% | MDA-MB-231 breast 55.4% | RXF 393 renal 33.5% | SF-268 CNS 64.1% | SF-295 CNS 95.9% | SF-539 CNS 62.9% | UACC-257 melanoma 69.6%

COc1ccc(NC(=O)c2sc3nc(C)c(C(O)c4ccccc4)cc3c2N)cc1 (stereo unspecified)
inactive: DU-145 prostate 14.1% | MALME-3M melanoma 38% | MDA-MB-231 breast 27.7% | SF-268 CNS 50.3% | SF-295 CNS 23.1% | UACC-257 melanoma 64.4%
active: K-562 leukemia 8.04% | RXF 393 renal -7.22% | SF-539 CNS -4.84%

CC1(C)OC(=O)C(=Cc2cccc(Br)c2)C(=O)O1
inactive: DU-145 prostate 112% | K-562 leukemia 98.6% | MALME-3M melanoma 108% | MDA-MB-231 breast 107% | RXF 393 renal 96.4% | SF-268 CNS 102% | SF-295 CNS 102% | SF-539 CNS 108% | UACC-257 melanoma 85.8%

Cc1ccc(C)c2c1C(O)(C#Cc1ccccc1)c1ccccc1C2(O)C#Cc1ccccc1 (stereo unspecified)
active: SF-295 CNS 4.71%
inactive: DU-145 prostate 87% | K-562 leukemia 22.2% | MALME-3M melanoma 39.2% | MDA-MB-231 breast 77% | RXF 393 renal 64.5% | SF-268 CNS 56.5% | SF-539 CNS 56.8% | UACC-257 melanoma 63%
